Vc quorum ag-1: inducers of Vibrio cholerae quorum light production without autoinducers, primary screen, BH1578 luxS cqsA deficient, single point. V. cholerae BH1578 lux reporter, luminescence, 6 h. 350,000 compounds, 0.16% hits. AID 588436, 2011. activation, % at 18.7 µM; in the data active = activation mostly above about 9.7%, no sharp cut-off
TcdB inh: TcdB glycohydrolase inhibitors, primary screen, biochemical, single point, plate reader; Toxin B (Clostridioides difficile), P18177; TcdB glycohydrolase enzymatic assay; inhibition, % at 9.99 µM; 350,000 compounds, 0.24% hits; in the data active = inhibition above about 10%
CCHFV vOTU inh: CCHFV vOTU protease inhibitors, primary screen, biochemical, Pep-AMC substrate, fluorescence; Crimean-Congo hemorrhagic fever virus L polyprotein viral ovarian tumor (vOTU) protease …; inhibition, % at 11.5 µM; 370,000 compounds, 0.55% hits; AID 651958, 2012; in the data active = inhibition above about 30%; also: 0% = vehicle wells with enzyme and 100% = no enzyme wells
PriA SSB inh: inhibitors of Klebsiella pneumoniae PriA binding to SSB C-terminal tail, primary screen, biochemical, AlphaScreen | PriA–SSB C-terminal tail interaction (Klebsiella pneumoniae) | AlphaScreen SSBct-PriA binding, biotinylated peptide | 430,000 compounds, 0.6% hits | inhibition, % at 33 µM; in the data active = inhibition mostly above about 37%, no sharp cut-off; inactive = mostly below about 20%;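 also: plate controls were negative control peptide for no effect and reference peptide for full effect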
SARS 3CLpro inh: SARS-CoV 3CLpro protease inhibitors, primary screen, biochemical, quenched FRET | Replicase polyprotein 1ab (Severe acute respiratory syndrome coronavirus), P0C6X7 | recombinant SARS-CoV 3CLpro, quenched FRET peptide cleavage | inhibition, % at 6 µM | 290,000 compounds, 0.14% hits | AID 1706, 2009; in the data active = inhibition above about 12%
VHR inh abs: VHR1 phosphatase inhibitors, primary screen, biochemical, absorbance, uHTS | Dual specificity protein phosphatase 3 (Homo sapiens), P51452 | AID 1654, 2009 | 290,000 compounds, 0.52% hits | recombinant VHR phosphatase, pNPP absorbance | inhibition, % at 13.3 µM; in the data active = inhibition above about 50%
Target sequence (P51452 whole entry, looked up): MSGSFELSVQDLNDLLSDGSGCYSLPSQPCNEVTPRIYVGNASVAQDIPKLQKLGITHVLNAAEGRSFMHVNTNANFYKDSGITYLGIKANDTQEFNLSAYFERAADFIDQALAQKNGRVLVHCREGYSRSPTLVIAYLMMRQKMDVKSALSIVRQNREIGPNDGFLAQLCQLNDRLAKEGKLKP
Vc quorum ag-2: V. cholerae lux activation without autoinducers – BH1578 luxS cqsA deficient, cherry-pick, plate reader, dose response. shares compounds with Vc quorum ag-1. activation, % at 50 µM. 620 tested, under 10 active. AID 602243, 2012. V. cholerae BH1578 lux reporter, luminescence, 6 h; call rule not given here
HeLa tox: HeLa cell cytotoxicity, dose response, cytotoxicity control, 24 h, dry powder; 25 tested, under 10 active; HeLa viability, CellTiter-Glo ATP luminescence; activity change, negative = cytotoxicity, % at 35 µM; shares compounds with Vc quorum ag-1;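 active = signal drop with fitted half-maximal concentration at or below twice the highest valid dose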
Starred values were filed as active, the others as inactive; i = inactive; / = no result given; + = active, no number. Rows were chosen to be rich in hits. Some 1.3% of all compounds tested hit in one or more screens of this group.

SMILES	Vc quorum ag-1	TcdB inh	CCHFV vOTU inh	PriA SSB inh	SARS 3CLpro inh	VHR inh abs	Vc quorum ag-2	others
CCC(C)NC(=O)Cc1ccc(-c2ccccc2)cc1 (stereo unspecified)	+	/	-11	1	-2	32	i	HeLa tox=-6
CC1CCN(c2ccccc2NC(=O)c2cc3ccccc3o2)CC1	97*	-1	-3	-6	-6	6	0
CN(Cc1ccc2c(c1)CCCN2C)C(=O)[C@H]1O[C@@H](n2ccc(=O)[nH]c2=O)[C@H](O)[C@@H]1O	/	-1	1	/	/	/	/
CCCOc1cc(C)c(S(=O)(=O)NCCOC)cc1C	14	/	5	0	2	13	0
COc1ccccc1C(=O)Nc1cccc(NC(=O)c2ccccc2C)c1	0	0	-4	1	-3	23	/
CO[C@@H](CNC(=O)CCc1ccccc1F)c1ccccc1C	/	/	/	-1	/	/	/
COc1ccc(-c2cn3cc(C)ccc3n2)cc1Br	-2	2	-8	19	1	10	/
COC(=O)/C(=C\c1ccc2c(c1)c1ccccc1n2C)NC(=O)c1ccccc1	i	/	-17	0	6	7	/
C=CCn1c(=O)c(C(=O)NC(C)c2ccccc2)c(O)c2ccccc21 (stereo unspecified)	451*	1	-5	-30	1	4	0
Cc1ccc2cc3c(NC(=O)c4ccco4)nn(C)c3nc2c1	/	/	-2	-7	-4	19	/	HeLa tox=-1
O=C(NCCc1csc(-c2ccc(F)cc2)n1)c1cc(Cl)ccc1[N+](=O)[O-]	/	/	/	4	/	/	/
O=S(=O)(Nc1ccc(-c2ccc3nnc(-c4cccs4)n3n2)cc1)c1ccccc1	/	/	/	-18	/	/	/
O=C(CN1CC(c2nc(-c3ncccn3)no2)C1)Nc1ccc2c(c1)OCO2	/	/	/	-4	/	/	/
O=C(Cc1cccs1)Nc1nc(-c2ccccc2)c(C(=O)c2ccccc2)s1	/	/	/	23	/	/	/
CCN(CCNC(=O)C1CCCN(S(=O)(=O)CC)C1)c1ccccc1 (stereo unspecified)	12	/	-3	-2	0	-11	0
COc1ccc(NC(=O)Nc2ccc(CN3CCN(c4ccccn4)CC3)cc2)cc1	/	/	/	26	/	/	/
O=C(Nc1nc2c(s1)CN(C(=O)CSC1CCCC1)CC2)c1ccsc1	/	/	/	22	/	/	/
COc1ccc(Cc2nn[nH]n2)cc1	7.6*	/	0	-14	-1	5	0
Cc1ccc(NNC(=O)c2c(C)noc2C)cc1Cl	i	-1	-14	-1	3	6	/
O=C(COC(=O)c1ccc(Cl)nc1)Nc1ccc2ccccc2c1	14	0	-9	-1	/	/	0
CCn1c(SCC(=O)OC2CCCCC2)nnc1-c1ccncc1	17*	/	6	-17	-10	29	0
CC(=O)Nc1ccc(Nc2nc(C)nc3c2oc2ccccc23)cc1	17*	/	11	4	-2	-4	12
O=C(c1cc2ccccc2cc1O)N1CCN(c2ccccc2O)CC1	12	1	-1	-8	/	/	0
Cc1ccc(S(=O)(=O)N(C)c2nonc2C)cc1	12	/	9	-18	-1	-4	0
CCCS(=O)(=O)N1CCCC(C(=O)NCCCN(C)c2ccccc2)C1 (stereo unspecified)	17*	/	9	10	-3	10	0
SMILES	Vc quorum ag-1	TcdB inh	CCHFV vOTU inh	PriA SSB inh	SARS 3CLpro inh	VHR inh abs	Vc quorum ag-2	others
CCOc1ccc(Nc2ccc3nonc3c2[N+](=O)[O-])cc1	+	0	-8	18	2	10	i	HeLa tox=17
CCCN1CCCc2cc(CCNC(=O)C(=O)Nc3ccc(OC)c(Cl)c3)ccc21	/	/	/	37	/	/	/
COc1ccc(C(=O)NC2CCSC2=O)cc1 (stereo unspecified)	14	/	2	-13	2	9	0
COc1ccc(/C=C2/C(=O)N(c3ccccc3)N=C2C)cc1	-1	/	/	4	/	/	/
CCOCCCNC(=O)C(NC(=O)CNC(=O)c1ccccc1)c1ccccc1 (stereo unspecified)	28*	/	-1	-1	-2	44	0
COc1cccc(CNC(=O)C2CSC3(C)CCC(=O)N23)c1 (stereo unspecified)	14	0	3	0	/	/	0
Cc1ccc(NCc2ccc(O)c3ncccc23)cc1	0	1	4	33	6	15	/
Cc1ccc(CC(=O)NC2CCCC2)cc1	/	/	/	/	/	/	/	HeLa tox=-5
O=S(=O)(CCC(F)(F)F)N1CCCC(Cc2nc(-c3cnccn3)no2)C1 (stereo unspecified)	/	/	/	-6	/	/	/
Cc1occc1-c1nnc(SCC(=O)NCc2cccs2)n1-c1ccc(F)cc1	14	/	-6	1	-1	-16	0
O=C(NC(c1cccnc1)C1CCOCC1)c1cnn(-c2ccccc2)n1 (stereo unspecified)	/	/	/	3	/	/	/
CCC(=O)N(CC)c1nc(-c2cc(OC)ccc2OC)cs1	15*	0	-5	-12	-1	4	1
C1CCN(c2nc(N3CCCCC3)nc(N3CCOCC3)n2)CC1	/	/	/	-7	/	/	/
COc1ncccc1C(=O)Nc1ccccc1-c1csc(-c2ccccc2F)n1	/	/	/	-31	/	/	/
CC(=O)C(CC(=O)N1CCCc2ccccc21)C(=O)Nc1ccc(F)cc1 (stereo unspecified)	14	/	-3	4	-3	6	0
O=C(NCC1CCN(C(=O)c2ccncc2)CC1)C(=O)Nc1cccc(F)c1	/	/	/	-5	/	/	/
CCc1ccc(-c2nc(CN3CCC(C(=O)NCCN(CC)c4ccccc4)CC3)c(C)o2)cc1	0	/	-2	28	0	24	/
CCn1nnnc1NCc1cccc(OC)c1	/	/	/	/	/	/	/	HeLa tox=-14
CSc1nc2sc3c(c2c2nnnn12)CC(C)(C)OC3	/	/	/	/	2	/	/
O=S(=O)(Nc1cccc(S(=O)(=O)N2CCCCC2)c1)c1ccccc1F	26*	6	8	-6	/	/	0
COc1ccc(CNC(=O)C(C)N2C(=O)NC(c3ccccc3)(c3ccccc3)C2=O)cc1 (stereo unspecified)	i	0	0	-5	/	/	/
CCS(=O)(=O)Nc1ccc2c(c1)N(CCOC)CCC2	/	/	/	-14	/	/	/
COc1ccc(Cl)cc1S(=O)(=O)NC(C)C(=O)NCCCn1ccnc1 (stereo unspecified)	14	1	-2	3	/	/	0
Cc1ccc(C(=O)OCC(=O)NC2CCCC2)cc1C	+	1	-18	-3	2	/	i
